Source: PubChem BioAssay
Compounds with a hit are over-represented: about 1.7% of the library has one in this group of screens.
Vif inh: blocks HIV Vif function; AID 602346; HEK293T cells, Vif self-association by quenched fluorescence, imaging, 24 h; inhibition, % at 7.49 µM; 340,000 compounds, 0.35% hits; in the data active = inhibition above about 50%, passing the limit was not always enough
H9c2 protect: protects H9c2 cardiomyocytes from peroxide injury; H2O2 injury protection, ATPLite, 2 h; protection from H2O2 cell death, % at 20 µM; 360,000 compounds, 0.63% hits; AID 588492;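 active = compounds giving at least 50% protection of heart cells from peroxide-induced death in the single-dose screen, raw or plate-pattern-corrected value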;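 also: 0% = DMSO wells with peroxide and 100% = DMSO wells without peroxide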
N-glyco inh: blocks N-linked glycosylation in D54 reporter cells. D54 ERlucT glycosylation luciferase reporter, 24 h; percent of 100 nM tunicamycin response. reporter increase, % at 12.5 µM. 360,000 compounds, 0.23% hits;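 active = mean luciferase reporter signal, scaled so untreated is 0 and the glycosylation-blocking control 100, at or above a set limit in every replicate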;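 also: luciferase carries N-glycosylation sites so blocking glycosylation raises the light; 0% = median of neutral control wells and 100% = median of 100 nM tunicamycin wells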
aDG glyco act: increases alpha dystroglycan glycosylation; Pro5-aDG cells, alpha-DG glycosylation AlphaScreen (IIH6); 0% Pro5, 100% B10-LARGE cell signal; 360,000 compounds, 0.22% hits; AID 624168; activation, % at 10 µM;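 active = activation of at least 8% versus controls, or a plate z-score of at least 8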;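 also: Pro5 are CHO cells carrying HIG-tagged alpha-DG that lacks glycosylation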
ARNT TACC3 PPI: ARNT/TACC3 interaction disruption. Q9Y6A5. inhibition, % at 9.99 µM. 390,000 compounds, 0.66% hits. AlphaScreen His-ARNT PAS-B/GST-TACC3 binding, luminescence; TACC3 fragment carries E629A point mutation;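 active = mean inhibition of replicates at least 50% and at least half of replicates each reaching 50%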;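 also: 0% = complete ARNT plus TACC3 wells and 100% = ARNT alone without TACC3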
Starred values were filed as active, the others as inactive; nt = not tested or not shown.

SMILES	Vif inh	H9c2 protect	N-glyco inh	aDG glyco act	ARNT TACC3 PPI
CN(C)CC#Cc1ccc([C@H]2[C@H](CO)N3CCCCN(C(=O)NC4CCCC4)C[C@@H]23)cc1	nt	nt	nt	nt	-6
CC(OC(=O)CCc1nc2ccccc2c(=O)[nH]1)C(=O)NCc1ccc2c(c1)OCO2 (stereo not given)	-5	67*	1	0	-5
C[C@H](CO)N1C[C@H](C)[C@H](CN(C)S(=O)(=O)c2ccc(F)cc2)Oc2ncc(C#CCN(C)C)cc2C1=O	nt	nt	nt	nt	-7
CCCC(=O)c1ccc(N2CCN(C(=O)c3ccccc3)CC2)c(F)c1	-10	-32	-2	2	-6
Cc1ccc(/C=C/C(=O)O)cc1S(=O)(=O)N1CCc2ccccc21	58*	1	1	0	-1
CC(=O)c1ccccc1OCC(O)CN1CCN(CCN2C(=O)c3cccc4cccc(c34)C2=O)CC1 (stereo not given)	-15	58*	12	0	4
CO[C@@H]1CN(C)C(=O)c2cc(NS(=O)(=O)CC(F)(F)F)ccc2OC[C@@H](C)N(C(=O)c2ccc3c(c2)OCO3)C[C@H]1C	nt	nt	nt	nt	-3
O=C(Cn1cnc([N+](=O)[O-])c1)Nc1ccc(Cl)cc1Cl	64*	-2	2	0	nt
COc1ccc(NC(=O)Cn2nnc(C(=O)Nc3ccccc3C)c2N)cc1	53*	-1	0	0	-9
CCCNC(=O)N1[C@H](CNC(C)=O)[C@H](c2ccc(-c3ccccc3)cc2)[C@@H]1CO	nt	nt	nt	nt	0
Cn1c(SCC(=O)NCc2cccs2)nnc1-c1ccncc1	59*	4	-1	0	-4
COc1cc([N+](=O)[O-])ccc1-c1ccc(/C=N\n2cnnc2)o1	177*	6	2	0	-7
O=C(CSC1=NNC(c2ccccn2)S1)Nc1cccc(Cl)c1 (stereo not given)	nt	61*	8	0	12
C[C@@H]1CCCCO[C@@H](CN(C)Cc2ccccc2)[C@@H](C)CN([C@@H](C)CO)C(=O)c2cc(NC(=O)CCC(F)(F)F)ccc2O1	nt	nt	nt	nt	3
CCC(=O)N1CCN(c2ccc(NC(=O)c3ccc([N+](=O)[O-])o3)cc2)CC1	73*	-28	-3	-1	0
Cc1ccc(S(=O)(=O)N(CCCN2CCCC2=O)Cc2cc3c(C)ccc(C)c3[nH]c2=O)cc1	-7	18	-1	0	-2
CN(C)C(=O)C[C@@H]1CC[C@H]2[C@@H](COC[C@H](O)CN2CC2CCOCC2)O1	nt	nt	nt	nt	14
O=C(CCCn1c(=S)[nH]c2cc3c(cc2c1=O)OCO3)N1CCN(c2ccccc2F)CC1	3	6	-1	0	2
COc1ccc(CCN(Cc2nc3ccccc3c(=O)[nH]2)C(=O)c2ccco2)cc1	10	24	1	0	-7
NC(=O)c1cc(NC(=O)c2ccc(NS(=O)(=O)c3cccs3)cc2)cc(C(N)=O)c1	1	0	-2	0	35*
COc1ccc2c(c1OC)C(=O)OC2C1c2c(cc3c(c2OC)OCO3)CCN1C (stereo not given)	-2	14	1	0	-12
O=C(Cn1[nH]c(=O)c2ccccc2c1=O)OCC(=O)c1ccc(F)c(F)c1	4	31	0	0	10
COCc1[nH]nc2c1C(c1c(F)cccc1Cl)C(C#N)=C(N)O2 (stereo not given)	-6	9	1	0	-8
CC1Cc2ccccc2N1C(=O)COC(=O)c1n[nH]c(=O)c2ccccc12 (stereo not given)	0	54*	3	0	nt
C/C=C/c1ccc([C@@H]2[C@@H](CN(CC(C)C)C(C)=O)N(C(C)=O)[C@H]2CO)cc1	nt	nt	nt	nt	9
SMILES	Vif inh	H9c2 protect	N-glyco inh	aDG glyco act	ARNT TACC3 PPI
CCN(CC)c1ccc(/C=N/Nc2nc(C)cc(=O)[nH]2)c(O)c1	-8	33	-15	1	64*
COc1ccc(C(=O)COC(=O)C(CCCCN2C(=O)C3C4C=CC(C4)C3C2=O)N2C(=O)C3C4C=CC(C4)C3C2=O)cc1 (stereo not given)	-6	75*	-3	0	9
Cc1noc(C)c1S(=O)(=O)Nc1cccc2c1O[C@@H](CN(C)S(=O)(=O)c1ccc(F)cc1)[C@@H](C)CN([C@H](C)CO)C2=O	nt	nt	nt	nt	2
COc1ccc(NS(=O)(=O)c2ccc3ccccc3c2)c2ncccc12	7	59*	-1	0	12
COC(=O)c1cc(OC)c(OC)cc1NC(=O)c1ccc(C)o1	-7	50*	2	0	-2
COc1cccc(CNC(=O)c2cc3c(c(-c4cccc(-c5ccncc5)c4)n2)[C@@H](CCO)N([S@](=O)C(C)(C)C)C3)c1	nt	nt	nt	nt	5
Cc1ccc(OCC(=O)NCc2n[nH]c(=O)c3ccccc23)cc1	-6	71*	0	0	-2
O=C(Nc1ccc2c(c1)OCO2)N[C@H]1CC[C@H](CCNC(=O)C2CCCCC2)O[C@H]1CO	nt	nt	nt	nt	-9
O=C(c1ccccc1-c1ccccc1)N1CCN(c2ccccn2)CC1	1	3	50*	0	0
O=C(O)CCC(NC(=O)OCc1ccccc1)C(=O)O (stereo not given)	-1	1	0	0	-5
COc1ccc(C(=O)c2sc3nc(C)cc(-c4cccs4)c3c2N)cc1OC	176*	17	-1	1	-11
Cc1cccc(-c2nnn(Cc3nnc(NC(=O)c4ccccc4)s3)n2)c1	73*	-19	0	0	1
O=C(Nc1ccc(N2CCCCC2)cc1)c1ccc([N+](=O)[O-])o1	16	-12	-8	0	-5
COc1ccc(-c2ccc3c(c2)O[C@H](CN(C)Cc2ccccc2C(=O)O)[C@@H](C)CN([C@@H](C)CO)S3(=O)=O)cc1	nt	nt	nt	nt	3
COc1ccc2nc3cc(Cl)ccc3c(Nc3cc(CN4CCCC4)c(O)c(CN4CCCC4)c3)c2n1	-12	50*	-17	0	nt
Cc1ccc(S(=O)(=O)N(C(=O)c2ccco2)c2cc3sc(=O)oc3c3ccccc23)cc1	-5	-7	5	6.6*	12
COc1ccc(NC(=O)c2cc(-c3ccccn3)nc3ccccc23)cc1S(=O)(=O)N(C)C	-15	89*	1	0	3
Cc1cccc(COc2ccc(S(=O)(=O)N3CCOCC3)cc2[N+](=O)[O-])c1	-4	-4	0	0	nt
COc1ccccc1NC(=O)N[C@H]1CC[C@@H](CC(=O)N2CCC(Cc3ccccc3)CC2)O[C@@H]1CO	nt	nt	nt	nt	2
CCN(CC)CCOC(=O)c1ccc(N/C=C(/C#N)c2nc(-c3cc4ccccc4oc3=O)cs2)cc1	58*	4	-2	0	-38
CCOC(=O)c1ccc(N=c2sc(C(=O)OC)cc(=O)n2Cc2ccco2)cc1	-10	-16	56*	0	-10
COc1ccc2[nH]c(=O)c(CN(Cc3cccnc3)C(=O)Nc3ccccc3)cc2c1	3	30	1	0	-4
NS(=O)(=O)c1cccc(NC(=O)COC(=O)Cc2n[nH]c(=O)c3ccccc23)c1	-1	52*	0	0	5
NS(=O)(=O)c1ccc(-c2ccc(/C=C3\NC(=S)NC3=O)o2)cc1	nt	13	1	0	58*
COc1ccc(C(=O)O/N=C(/c2ccccc2)c2ccncc2)cc1OC	27	59*	0	0	1
O=C(NCc1ccccn1)c1n[nH]c(=O)c2ccccc12	1	30	2	0	7
